Values without a mark were called inactive. Active and inactive are the calls of the source. No rule for the calls is given here. Bounds are passed on as bounds.
Potency is read from the fitted curve at half-maximal effect.

The test system of the experiment is HIV-1 nucleocapsid protein NCp7 (binding to TG oligonucleotide). In words: HIV Nucleocapsid (AID 346).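 Also: potency is for inhibitors that block NC binding and lower polarization.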 The note with it: HIV-1 NC / fluorescein-TGTGTGTG probe, fluorescence polarization. The method, then:
NCGC Assay Overview: HIV-1 nucleocapsid protein (HIV-1 NC) is a small (6.5 kDa) basic zinc-finger protein which participates in packaging of viral genomic RNA. The spacing and metal-chelating residues (3 Cys, 1 His) of the Cys-X2-Cys-X4-His-X4-Cys Zn fingers are conserved among all known retroviruses (J. Med. Chem. 1998, 41, 1371-1381). HIV-1 NC was assayed for its binding to the consensus sequence single-stranded 5'-TGTGTGTG. […] High salt was included to increase the stringency of binding and inhibitor screen. Reducing agents and zinc were present to stabilize the nucleocapsid zinc-finger protein.
NCGC Assay Protocol Summary: Buffer. Hepes pH 7.5, 250mM NaCl, 1uM ZnCl2. 0.004% polyethylene glycol 20000. TCEP (100 uM) and 2-Mercaptoethanol (5 mM), added fresh the day of the experiment. Reagents/Controls. 10 nM TG4xF only in columns 3 and 4 as negative control. 10 nM TG4xF/100 nM HIV-1 NC in columns 1, 2, 5-48. Titration of control compound NSC-13778 (from 20 mM, then 1:2) pin-transferred to column 2. Assay Steps. Two uL of reagents were dispensed to 1536-well Kalypsys black plates. The plates were centrifuged for 1 min at 1000 rpm. Compounds and controls (20 nL) were transferred via Kalypsys PinTool. The plates were incubated for 1 hr at room temperature, and then read on ViewLux (Perkin-Elmer). High-throughput CCD imager using fluorescein polarization filter set and 45 seconds exposure time.
(Fluorescence polarisation rises when a labelled molecule tumbles more slowly, as on binding a larger partner.)
Turning to `CN(C)c1ccc(-c2nccc(NCc3cccs3)n2)cc1`, the Potency was over 20 µM.
As to `COc1ccc(NC(=O)N2CCCC3(CCN(C(=O)c4ccco4)CC3)C2)cc1`, the Potency is over 20 µM.
To `N#CCCn1c(=O)c(-c2cc(F)cc(F)c2)nc2cnc(Oc3cccc(Cl)c3)nc21` belongs over 20 µM; to `COCC(=O)N1CCC2(CCN(Cc3nccs3)CC2)CC1`, over 20 µM; to `Cc1noc(C)c1-c1ccc2ncnc(N(C)C)c2c1`, over 20 µM.
The value for `CCNc1ncc2nc(-c3ccc(Cl)cc3)c(=O)n(C)c2n1` was over 20 µM.
As to `O=c1c(-c2ccc(F)cc2)nc2cnc(Oc3ccccc3)nc2n1C[C@H]1CCCO1`, the Potency was over 20 µM.
To `COc1ccc(-n2c(=O)cnc3cnc(Oc4ccccc4)nc32)cc1` belongs over 20 µM; to `COCCn1c(=O)c(-c2ccc(Cl)cc2)nc2cnc(Nc3ccccc3)nc21`, over 20 µM.
Take `N#CCCn1c(=O)c(-c2cccs2)nc2cnc(OCc3ccccc3)nc21`: the Potency is over 20 µM.
The value for `COCCn1c(=O)c(CCc2ccccc2)nc2cnc(Oc3ccc(OC)cc3)nc21` was over 20 µM; that for `COc1cccc(-c2ccc3ncnc(N(C)C)c3c2)c1` was over 20 µM.
To `COc1ccc(-c2nc3cnc(N4CCN(C)CC4)nc3n(CCC#N)c2=O)cc1` belongs over 20 µM; to `CCNc1ncc2nc(-c3ccc(Cl)cc3)c(=O)n(-c3ccccc3)c2n1`, 7.07 µM (active).
To `COc1ccccc1CNc1cc(-c2ccoc2)ncn1` belongs over 20 µM.
Turning to `Cn1cccc1C(=O)N1CCC2(CC1)CCN(c1ccccc1)CC2`, the Potency was over 20 µM.
To `FC(F)(F)c1ccccc1-c1cncnc1-n1ccnc1` belongs over 20 µM; to `COc1ccccc1CNc1ncncc1-c1ccc(C(=O)N(C)C)cc1`, over 20 µM.
The value for `O=c1cnc2cnc(Nc3ccccc3)nc2n1C1CC1` was over 20 µM; that for `COc1ncc2nc(-c3ccccc3)c(=O)n(C[C@H]3CCCO3)c2n1` was over 20 µM.
For `O=c1c(-c2cccs2)nc2cncnc2n1C1CC1`, the Potency is over 20 µM.
To `COc1ccc2[nH]cc(CCNc3ncncc3-c3cccc(NS(C)(=O)=O)c3)c2c1` belongs over 20 µM; to `CN(C)C(=O)c1ccc(-c2cncnc2NCc2cccnc2)cc1`, over 20 µM; to `CN(C)C(=O)c1ccc(-c2nc(NC3CCNCC3)c3ccccc3n2)cc1`, over 20 µM.
The value for `COc1ccc(-c2nc3cnc(N4CCN(C)CC4)nc3n(C)c2=O)cc1` was over 20 µM.
To `COc1ccc(C(=O)N2CCC[C@@]3(CCN(C)C3)C2)cc1` belongs over 20 µM; to `O=C(c1cnccn1)N1CCC2(CCCN(Cc3ccccc3)C2)CC1`, over 20 µM.
For `COc1ccc(Oc2ncc3nc(C)c(=O)n(Cc4cccc(OC)c4)c3n2)cc1`, the Potency is over 20 µM.
The value for `Clc1ccccc1-c1nc(-n2ccnc2)c2ccccc2n1` was over 20 µM; that for `O=c1c(CCc2ccccc2)nc2cncnc2n1C1CC1` was over 20 µM; that for `FC(F)(F)c1ccccc1-c1nc(NC2CC2)c2ccccc2n1` was over 20 µM.
The value for `Cc1ccccc1-c1ccc2ncnc(NCc3cccnc3)c2c1` was over 20 µM; that for `Cn1cccc1C(=O)N1CCC2(CC1)CN(c1ccncc1)C2` was over 20 µM; that for `CC(C)NC(=O)N1CCCC2(CCN(C(=O)c3cccn3C)CC2)C1` was over 20 µM.
On to `CNc1ccnc(-c2cccc(NS(C)(=O)=O)c2)n1`, for which the Potency is over 20 µM.
The value for `O=C(c1cc(C(F)(F)F)cc(C(F)(F)F)c1)N1CCC2(CCCN(c3ccccn3)C2)CC1` was over 20 µM; that for `CC(=O)N1CCC2(CCN(Cc3ccncc3)CC2)CC1` was over 20 µM; that for `O=S(=O)(c1ccccc1)N1CCC2(CCCN(c3ccncc3)C2)CC1` was over 20 µM.
Turning to `COc1cccc(Cn2c(=O)c(CCc3ccccc3)nc3cnc(N4CCNCC4)nc32)c1`, the Potency is over 20 µM.
As to `COc1ccc(NC(=O)N2CC[C@@]3(CCCN(C(=O)c4cnccn4)C3)C2)cc1`, the Potency is over 20 µM.

(Values after PubChem BioAssay (NCATS).)
